{
  "source": "ChEMBL document CHEMBL3988442",
  "about": "“University of Dundee, Small-Polar-MMV Screening Library” (2021)",
  "data": [
    {"biological_target": "AMP-activated protein kinase, AMPK (Homo sapiens) (UniProt P54646+O43741+P54619+Q9UGJ0+Q9Y478+Q13131+Q9UGI9)", "test": "AMP-dependent Kinase enzyme assay. An in vitro enzyme assay that detects ADP turnover that is directly proportional to AMPK activity. This uses naive AMPK that is activated during the assay with MK-8722", "assay_type": "functional", "set-up": "scale not given: direction of the effect not stated beside the values", "conditions": "30 µM", "units": {"Percent Effect": "%"}, "values": [
      {"smiles": "Cc1ccc(OCC2CCCN(c3cc(C(N)=O)ccn3)C2)cc1", "note": "(centres undefined)", "Percent Effect": 2.7},
      {"smiles": "Cc1cc(=O)c2cc(F)ccc2n1CC(=O)O", "Percent Effect": 7.06},
      {"smiles": "N#Cc1cccc(S(=O)(=O)NC2CCN(CC(F)(F)F)C2)c1", "note": "(centres undefined)", "Percent Effect": -2.39},
      {"smiles": "COC(=O)C1(NCC(=O)Nc2cc(C)ccc2OC)CCCCC1", "Percent Effect": -3.05},
      {"smiles": "Cc1nc(C)c(C(=O)N2CCCc3c(F)ccc(F)c32)o1", "Percent Effect": -2.55},
      {"smiles": "CC(CNC(=O)c1cc(Cn2cnc3ccccc32)[nH]n1)N1CCCC1", "note": "(centres undefined)", "Percent Effect": -5.09},
      {"smiles": "O=S(=O)(Cc1nc(C2CC2)no1)c1ccccc1F", "Percent Effect": 1.42},
      {"smiles": "NCc1ccnc(Oc2ccccc2)c1", "Percent Effect": -5.26},
      {"smiles": "CC(C)(C)CC(NC(=O)N1CCC(C(N)=O)CC1)C(F)(F)F", "note": "(centres undefined)", "Percent Effect": -1.73},
      {"smiles": "CNC(=O)Cc1ccc(NC(=O)NCc2nc(C)sc2C)cc1", "Percent Effect": 0.571},
      {"smiles": "CCc1nc(N)nc(NCCC(=O)NC2CCCCC2)c1C", "Percent Effect": 0.541},
      {"smiles": "CN(Cc1ccc2c(c1)OCO2)Cc1cscn1", "Percent Effect": -5.54},
      {"smiles": "Cc1nc(CN(C)S(=O)(=O)c2ccccc2Br)no1", "Percent Effect": 6.12},
      {"smiles": "NC(=O)CN1CCC(c2noc3cc(F)ccc23)CC1", "Percent Effect": 12.7},
      {"smiles": "O=C(NCc1sc2ccccc2c1Cl)c1cc2n(n1)CCNC2", "Percent Effect": 10.8},
      {"smiles": "CC(OCC1CC1)C(=O)NCCC(=O)Nc1ccccn1", "note": "(centres undefined)", "Percent Effect": 12.4},
      {"smiles": "O=C(NCc1ccco1)N1CCOC(c2ccccc2Cl)C1", "note": "(centres undefined)", "Percent Effect": 3.01},
      {"smiles": "CN(Cc1nncn1C)C(=O)c1cc(COc2ccccc2F)[nH]n1", "Percent Effect": -9.05},
      {"smiles": "CCOc1ccc2cc(C(=O)NCCNc3ccc(C)nn3)[nH]c2c1", "Percent Effect": 6.22},
      {"smiles": "CCN(CC(=O)NC)C(=O)c1csc(Cc2ccccc2)n1", "Percent Effect": -5.87},
      {"smiles": "COc1cccc(-c2nc(CNCc3cccnc3)cs2)c1", "Percent Effect": -1.6},
      {"smiles": "O=C(CN1CCC(c2nnc(C(F)(F)F)o2)CC1)Nc1cccnc1", "Percent Effect": -5.12},
      {"smiles": "O=C(NC1CCCN(Cc2c(F)cccc2F)C1)c1cnccn1", "note": "(centres undefined)", "Percent Effect": 6.06},
      {"smiles": "CCn1c(C2CCCNC2)nn(CCn2cncn2)c1=O", "note": "(centres undefined)", "Percent Effect": -3.33},
      {"smiles": "CCc1oc(C(=O)OC)cc1Cn1cccc(C(F)(F)F)c1=O", "Percent Effect": 6.73},
      {"smiles": "CC1(C)OC(=O)N(CCOc2ccc(F)cc2)C1=O", "Percent Effect": 5.04},
      {"smiles": "CC(C)C(C)NC(=O)Nc1cccc(OCC#N)c1", "note": "(centres undefined)", "Percent Effect": -3.11},
      {"smiles": "CN1CC2(CCN(C(=O)c3ccc(=O)n(C)c3)CC2)CC1=O", "Percent Effect": -1.98},
      {"smiles": "CC(C)NC(=O)C1(Cc2ccccc2-c2ccccc2)CCCNC1", "note": "(centres undefined)", "Percent Effect": 13.9},
      {"smiles": "Cc1ccc(OCc2occc2C(=O)N2CC[C@H](CO)[C@@H](O)C2)cc1", "Percent Effect": 14.2},
      {"smiles": "COCCN(CC(F)F)c1cc(COC)nc2ncnn12", "Percent Effect": 0.272},
      {"smiles": "O=C(C1COCCO1)N1CCN(CC(F)(F)F)c2ccccc21", "note": "(centres undefined)", "Percent Effect": 12.8},
      {"smiles": "CN1CCC(Cc2cnc(CNC(=O)Cc3cccc(F)c3)cn2)CC1", "Percent Effect": 3.91},
      {"smiles": "CCOc1ccccc1CN(C)C(C)c1nc(-c2cccnc2)no1", "note": "(centres undefined)", "Percent Effect": 1.83},
      {"smiles": "CN(C)c1ncccc1CNC(=O)CCNc1ncccn1", "Percent Effect": -6.85},
      {"smiles": "CCNc1cc2c(nn1)CCN(C(=O)c1ccc(-n3cccn3)nc1)C2", "Percent Effect": -5.94},
      {"smiles": "CN(CCc1noc(C2CC2)n1)C(=O)C1(N2CCCC2)CCCC1", "Percent Effect": -3.61},
      {"smiles": "Cc1cc(-c2ccnn2C)nc(C2CCN(S(C)(=O)=O)CC2)n1", "Percent Effect": 9.22},
      {"smiles": "OC(c1cnn(-c2ccccc2)c1)C(F)(F)F", "note": "(centres undefined)", "Percent Effect": -6.83}
    ]}
  ]
}
